# Assay outcomes deposited in PubChem by The Scripps Research Institute Molecular Screening Center.
# Most compounds without a hit are left out; they make up all but 4.8% or so of the library.
# DAX1 inh-1 – DAX1 (NR0B1) inhibition, primary screen; AID 652010; inhibition, % at 6.8 µM; 1.1% of 370,000 active; HEK293T StAR-luciferase reporter, SF-1/DAX-1 repression relief;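 active means inhibition above the mean over all tested compounds plus 3 SD, cut at about 3.6% in these data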;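 further: 0% = DAX-1 cells with DMSO and 100% = cells lacking DAX-1 with DMSO; higher inhibition means more luminescence from relief of DAX-1 repression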
# hcDAF12 agonist – H. contortus DAF-12 activation, primary screen; HEK293 hcDAF-12 lit1-tk-luc reporter, luminescence; 0% DMSO, 100% Δ7-dafachronic acid; activation, % at 6.8 µM; 1.4% of 370,000 active; AID 652067;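 active means activation above the mean of all tested compounds plus 3 SD, cut at about 5.5% in these data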;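 further: 100% = response to 3 µM Δ7-dafachronic acid high control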
# ssDAF12 agonist – activators of S. stercoralis DAF-12 nuclear receptor. AID 652126. activation, % at 6.8 µM. HEK293 ssDAF-12/GRIP1 lit1-tk-luc reporter, luminescence; % of 3 µM dafachronic acid response. 1% of 370,000 active;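 active means activation above the mean over all tested compounds plus 3 SD, cut at about 0.9% in these data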;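 further: 0% = DMSO-only wells and 100% = 3 µM delta7-dafachronic acid wells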
# SMARCA2 act – increases SMARCA2 function in MMTV reporter cells | MG213 cells, MMTV-luciferase reporter, dexamethasone, overnight | activation, % at 9.1 µM | 1% of 370,000 active | AID 652017; in the data active means activation above about 7.8%;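 further: 0% = vehicle wells and 100% = reference activator wells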
# hgDAF12 agonist – activates the H. glycines DAF-12 receptor ligand-binding domain; AID 687014; HEK293 GAL4-hgDAF12 UAS-luciferase reporter, agonist luminescence; normalized to butyrate control; 1.8% of 370,000 active; activation, % at 6.8 µM;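 active means activation above a cutoff set at the mean of all screened compounds plus 3 SD, cut at about 10% in these data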;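 further: 0% = DMSO wells and 100% = sodium butyrate wells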
# DAX1 inh-2 – NR0B1 (DAX1) inhibition | P51843 | inhibition, % at 6.75 µM | HEK293 Gal4-DAX1 luciferase reporter, luminescence | 0.99% of 340,000 active;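 active means inhibition above the mean over all tested compounds plus 3 SD, cut at about 4.2% in these data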;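 further: 0% = DAX1-transfected cells with DMSO and 100% = empty-vector control cells with DMSO; inhibition shows as a rise in luminescence from relieved DAX1 repression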
# hgDAF12 ag – hgDAF-12 agonism, confirmation assay. shares compounds with hgDAF12 agonist. HEK293 GAL4-hgDAF12 luciferase reporter, agonist mode; percent of butyrate response. activation, % at 6.8 µM. 80% of 3,300 active;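 active means mean activation over triplicate wells above the hit cutoff derived from the earlier primary screen, cut at about 11% in these data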;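 further: 0% = DMSO low control and 100% = 2 mM sodium butyrate high control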
# LXR ag 2 – LXR-beta agonism as DAF-12 counter-screen. shares compounds with hgDAF12 agonist. HEK293 Gal4-LXR luciferase reporter, 24 h. activation, % at 6.8 µM. 3,300 tested, under 10 active;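 active means mean activation of the triplicate above a set limit carried over from the primary screen, none filed active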
# Target sequence (P55055 whole entry, looked up, the tested form may be a part): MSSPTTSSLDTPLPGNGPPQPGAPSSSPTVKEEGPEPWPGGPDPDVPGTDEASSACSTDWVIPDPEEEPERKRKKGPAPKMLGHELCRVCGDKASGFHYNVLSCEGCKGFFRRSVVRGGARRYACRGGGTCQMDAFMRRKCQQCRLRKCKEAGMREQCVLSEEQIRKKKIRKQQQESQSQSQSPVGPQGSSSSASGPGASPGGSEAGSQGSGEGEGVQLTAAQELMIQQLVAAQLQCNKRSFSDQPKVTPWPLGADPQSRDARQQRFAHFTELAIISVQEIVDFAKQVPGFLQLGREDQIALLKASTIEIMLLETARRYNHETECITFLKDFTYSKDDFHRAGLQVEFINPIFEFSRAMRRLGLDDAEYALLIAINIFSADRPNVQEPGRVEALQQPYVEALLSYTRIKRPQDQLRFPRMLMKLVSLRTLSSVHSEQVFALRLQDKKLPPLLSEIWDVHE
# * hit, by the source's call; x = no result given.
SMILES,DAX1 inh-1,hcDAF12 agonist,ssDAF12 agonist,SMARCA2 act,hgDAF12 agonist,DAX1 inh-2,hgDAF12 ag,LXR ag 2
CNS(=O)(=O)c1cccc(C(=O)OCC(=O)N2CCN(C(=O)c3ccco3)CC2)c1,0,-1,-1,-2,0,1,x,x
CC1CC(=O)c2cnc(NCc3ccco3)nc2C1 (stereo not given),0,1,-1,-1,1,2,x,x
COc1ccccc1NC(=O)Oc1ccc(NC(=O)c2ccco2)cc1,0,0,-1,-3,0,1,x,x
CCn1c(O)c(C=Nc2ccccc2)sc1=S,3,3,0.9*,3,16*,x,18*,1
Cc1ccccc1OCC(=O)Nc1ccc(N2CCN(C(=O)c3ccco3)CC2)cc1,-1,-3,-1,-2,-5,-2,x,x
CC(=O)Oc1ccc(C(=O)[C@H]2[C@H]3C(=O)N(c4ccc5ccccc5c4)C(=O)[C@H]3[C@@H]3C=CC=NN32)cc1,2,4,1,-1,14*,4,6,0
CCCCc1cc(=O)oc2cc(C)cc(OCC(=O)Nc3ccccn3)c12,1,4,0,2,15*,1,7,0
CCN1CCN(c2ccc(S(=O)(=O)N3CCCCC3)cc2NC(=O)/C=C/c2ccc(F)cc2)CC1,-2,0,-1,6,0,0,x,x
O=C(/C=C/c1ccccc1)Nc1ccc(Cl)cn1,1,1,-1,4,14*,-2,20*,1
CCOC(=O)c1cnc(-c2ccccc2)nc1N,4.5*,5,0,0,14*,2,16*,1
Cc1cccc(N2CCN(Cc3oc(CO)cc(=O)c3O)CC2)c1C,0,-1,-1,3,0,0,x,x
CN(C)c1ccccc1-c1cc(NC=O)c2ncc(-c3cccc(C(F)(F)F)c3)n2c1,-1,1,0,7,0,x,x,x
CCCCN1c2cc(C)c(O)cc2C(C(=O)OCC)C1C (stereo not given),-2,-2,-2,-5,0,x,x,x
CC(C)(C)c1cc(NC(=O)Nc2ccccc2)no1,2,5,0,7,23*,3,19*,1
CN(c1ccc(C(=O)Nc2ccc3c(c2)n(C)c(=O)n3C)cc1)S(C)(=O)=O,0,2,-1,-3,2,2,x,x
COc1ccc2cc(-c3ccn[nH]3)ccc2c1,1,4,1,7,14*,3,15*,1
Nc1nc(N)nc(-c2ccc(Cl)c(Cl)c2)n1,1,0,-1,5,21*,4,18*,1
O=C(Nc1ccc2c(c1)OCO2)OC1CCC12CCCCC2 (stereo not given),3,0,0,2,15*,x,13*,0
O=C(NCCc1ccccc1)Nc1ccc2c(c1)OCO2,3,3,1,7.8*,16*,2,17*,1
COc1ccc(Nc2nnc(-c3ccc4c(c3)OCO4)o2)cc1,3,5.8*,1.5*,4,22*,x,18*,1
COc1ccc(N=Cc2nc(-c3ccccc3)oc2OC(C)=O)cc1,1,0,-1,2,-1,0,x,x
CCOC(=O)CCc1c(C)n(CC)c2cc(-c3ccccc3OC)nn2c1=O,-1,1,-1,-1,-1,-1,x,x
O=C(CC(NC(=O)OCc1ccccc1)c1nn[nH]n1)OCc1ccccc1 (stereo not given),2,3,1,5,13*,2,11*,1
Cc1ccc(-c2cc(C(=O)N3CCCCCC3)no2)cc1,3,5,1.3*,2,14*,0,21*,1
O=S(=O)(c1ccc(N=C2NN=C(c3cc(F)ccc3F)CS2)cc1)N1CCOCC1,-3,-5,-3,-5,-9,x,x,x
SMILES,DAX1 inh-1,hcDAF12 agonist,ssDAF12 agonist,SMARCA2 act,hgDAF12 agonist,DAX1 inh-2,hgDAF12 ag,LXR ag 2
Oc1ccc(/C=N/Nc2nc(-c3cccnc3)nc3ccccc23)c(O)c1,-2,-2,-2,0,0,-3,x,x
CCc1nnc(NC(=O)CCC(=O)NCC2CCCO2)s1 (stereo not given),0,0,-1,0,-1,0,x,x
Cc1ccc(NC(=O)Nc2ccc3c(c2)CCC3)c(C)c1,1,1,-1,1,0,0,x,x
Cc1cc(C)nc(-n2nc(C)c(Sc3ccc(F)cc3)c2N)n1,3,3,0,7,13*,0,15*,1
Fc1ccc(N=C2NN=C(c3cc(F)ccc3F)CS2)cc1,2,5,0,0,16*,1,11*,0
COc1ccccc1NS(=O)(=O)c1cc(NC(=O)c2cccc(S(=O)(=O)N(C)C)c2)ccc1N1CCOCC1,1,-1,0,0,-1,0,x,x
Fc1ccc(-c2nc3ccccc3[nH]2)cc1,3,3,-1,3,18*,1,12*,1
N/C(=N\C(=S)Nc1ccccc1)c1ccccc1,2,6.0*,0,4,16*,4.7*,17*,1
COc1cc(/C=N/NC(=O)Cc2cccs2)c([N+](=O)[O-])cc1OC,0,0,-2,-3,1,-1,x,x
N=C1/C(=C/c2ccc(OCc3ccccc3F)cc2)C(=O)N=C2SC(CC(=O)N3CCOCC3)=NN12,0,4,0,0,15*,1,3,0
Cc1cc(C)nc(/N=C(\N)N2CCCCCC2)n1,0,-1,-2,-1,3,0,x,x
O=C(c1cc(-c2ccc(Br)cc2)on1)N1CCCC1,3,4,1,5,19*,2,15*,1
Cc1ccc(C(=O)NCC(=O)N2CCN(S(=O)(=O)c3cccs3)CC2)s1,0,0,0,5,5,1,x,x
CCOC(=O)N1CCN(C(=O)c2ccc3nc(N4CCCCC4)sc3c2)CC1,0,-1,-1,2,1,0,x,x
Cc1cccc(C(=O)Nc2sc3c(c2C#N)CCCCC3)c1,2,3,0,8,15*,3,17*,1
Clc1ccc(COn2nnc3ccccc32)c(Cl)c1,4.0*,5,0,7,14*,4.5*,18*,1
COCC(=O)Nc1c(C(=O)Nc2ccc3c(c2)OCO3)oc2ccccc12,1,1,-1,6,6,3,x,x
COc1ccc(Cl)cc1/C=C1/C(=O)ON=C1C,1,3,-1,-3,0,-1,x,x
CCOc1ccccc1CNn1cnnc1,0,0,-1,0,1,0,x,x
O=C(NC(=S)Nc1ccccc1O)c1ccc(Cl)cc1Cl,1,6.5*,1,3,14*,0,9,0
COc1cccc(C(=O)O/N=C(\N)c2ccncc2)c1OC,1,1,-1,4,4,2,x,x
CC(C)CCN1C(=O)c2ccc(C(=O)N3CCCCC3)cc2C1=O,-1,1,-1,-1,3,0,x,x
